Screens as filed in PubChem BioAssay.
T cruzi growth-1: inhibitors of T. cruzi proliferation | T. cruzi beta-gal in NIH3T3, GalScreen luminescence, 90 h | inhibition, % at 8.34 µM | 5.9% of 77,000 active | AID 624255;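 active = mean inhibition above about 93%, with at least 55% of replicates each passing it, limit read from the data, passing the limit was not always enough; inconclusive = only one of those two conditions holds; inactive = neither condition holds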
Pf Dd2 inh: inhibitors of Plasmodium falciparum Dd2 growth; P. falciparum Dd2 growth, SYBR Green, 72 h; active compounds read low; activity change, % at 10 µM; 2.3% of 94,000 active; AID 1159554; in the data active = activity change below about -80%; inconclusive = no clear call, values can overlap the other calls
C diff HTS: blocks growth of Clostridium difficile | Clostridium difficile clinical isolate growth, OD600, 24 h; active compounds read low | growth activity, negative = inhibition, % at 16 µg/mL (by protocol) | 0.25% of 86,000 active | AID 1259249;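 active = mean growth activity at or below -80% and every replicate also at or below -80%; inconclusive = mean at or below -80% but some replicate above -80%; inactive = mean growth activity above -80%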;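 also: 0% = DMSO wells and -100% = levofloxacin 16 µg/mL wells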
T cruzi growth-2: blocks T. cruzi growth in NIH3T3 host cells; inhibition, % at 8.35 µM; T. cruzi beta-gal in NIH3T3, GalScreen luminescence, 90 h; AID 651739; shares compounds with T cruzi growth-1; 72% of 5,600 active;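 active = mean replicate inhibition above about 95% and at least 55% of replicates individually reaching it, limit read from the data; inconclusive = only one of the two criteria is met; inactive = neither criterion is met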
T cruzi growth-3: inhibitors of T. cruzi proliferation; shares compounds with T cruzi growth-1; T. cruzi beta-gal in NIH3T3, GalScreen luminescence, 90 h; inhibition, % at 2.09 µM; 21% of 5,600 active; AID 651740;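 active = mean inhibition above about 95%, with at least 55% of replicates also reaching it, limit read from the data; inconclusive = meets just one of the two conditions; inactive = meets neither condition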;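 also: plate controls were neutral control median for no effect and positive control median for full effect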
NIH3T3 tox: kills mouse NIH/3T3 fibroblasts; shares compounds with T cruzi growth-1; cytotoxicity (signal decrease), % at 8.35 µM; 14% of 5,600 active; NIH/3T3 viability, CellTiter-Glo ATP luminescence, 90 h;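 active = mean signal decrease across replicates above about 35% based on untreated-well scatter, with enough replicates individually passing, limit read from the data; inconclusive = no rule stated though some were filed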;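 also: 0% = median of neutral control wells and 100% = median of positive control wells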
3T3 cytotox 2: kills mouse NIH/3T3 fibroblasts. NIH/3T3 viability, CellTiter-Glo ATP luminescence, 90 h. 56% of 5,600 active. shares compounds with T cruzi growth-1. inhibition, % at 24.9 µM;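 active = mean loss of cell viability signal at or above a set limit, and enough replicates individually reaching it; inconclusive = meets only the mean limit or only the replicate share; inactive = meets neither condition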;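 also: 0% = median of neutral control wells and 100% = median of positive control wells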
Numbers without * were called inactive. Compounds with a hit are over-represented: about 6.7% of the library has one in this group of screens.

How did COCC(=O)N(C)C[C@@H]1Oc2cc(C3=CCCC3)ccc2S(=O)(=O)N([C@H](C)CO)C[C@@H]1C do in these assays?
Pf Dd2 inh: 10; C diff HTS: 0

What do the screens show for `O=C(C1CCCCC1)N1CC2(C1)[C@H](c1ccccc1)[C@H](CO)N2Cc1nccs1`?
Pf Dd2 inh: -39; C diff HTS: -4

How did CN(C)C(=O)c1ccc(-c2ccc([C@@H]3[C@@H](C#N)N(C(=O)C4CC4)[C@H]3CO)cc2)cc1 do in these assays?
T cruzi growth-1: 104*; Pf Dd2 inh: -31; C diff HTS: -19; T cruzi growth-2: 99*; T cruzi growth-3: inconclusive; NIH3T3 tox: 2; 3T3 cytotox 2: 63*

Results for CC(C)NC(=O)NCC[C@H]1CC[C@@H](NC(=O)Nc2ccccc2)[C@H](CO)O1 ?
T cruzi growth-1: 63; Pf Dd2 inh: -24

How did COc1ccc(S(=O)(=O)Nc2ccc3c(c2)C(=O)N([C@@H](C)CO)C[C@@H](C)[C@H](CN(C)C(=O)NC2CCCCC2)OCCCC[C@H](C)O3)cc1 do in these assays?
T cruzi growth-1: 17; Pf Dd2 inh: -42; C diff HTS: 4

Results for C[C@H](CO)N1C[C@H](C)[C@H](CN(C)C(=O)[C@H](Cc2ccccc2)N(C)C)OCc2ccccc2-c2c(n(C)c3ccccc23)C1=O ?
T cruzi growth-1: inconclusive; Pf Dd2 inh: -17; C diff HTS: 6; T cruzi growth-2: 88; T cruzi growth-3: 35; NIH3T3 tox: 16; 3T3 cytotox 2: inconclusive

What do the screens show for `CN(C)CC(=O)N1[C@H](CO)[C@H](c2ccc(C#CC3CCCC3)cc2)[C@@H]1C#N`?
T cruzi growth-1: 96*; Pf Dd2 inh: -41; C diff HTS: 6; T cruzi growth-2: 101*; T cruzi growth-3: 107*; NIH3T3 tox: 12; 3T3 cytotox 2: 9

How did C[C@@H]1CN([C@H](C)CO)C(=O)Cc2cc(NC(=O)c3ccncc3)ccc2O[C@H]1CN(C)S(=O)(=O)c1ccccc1 do in these assays?
Pf Dd2 inh: -1; C diff HTS: 0

What do the screens show for `CN1c2ccc(-c3ccc(F)cc3)cc2[C@@H]2[C@@H](CCN2C(=O)c2ccncc2)[C@@H]1CO`?
T cruzi growth-1: 68; Pf Dd2 inh: 7; C diff HTS: 7

Results for O=C(c1ccccn1)N1CC(=O)N2[C@@H](CO)[C@H](c3ccc(C#Cc4ccccc4)cc3)[C@@H]2C1 ?
Pf Dd2 inh: 11; C diff HTS: -6

Results for C[C@@H]1CCCCO[C@H](CN(C)S(=O)(=O)c2ccccc2)[C@H](C)CN([C@H](C)CO)C(=O)c2cc(NC(=O)Nc3ccccc3)ccc2O1 ?
T cruzi growth-1: 103*; Pf Dd2 inh: -85*; T cruzi growth-2: 113*; T cruzi growth-3: 61; NIH3T3 tox: 18; 3T3 cytotox 2: 34*

Results for C[C@@H]1CCCCO[C@@H](CN(C)C(=O)Nc2ccccc2)[C@@H](C)CN([C@H](C)CO)C(=O)c2cc(NC(=O)Nc3ccc(C(F)(F)F)cc3)ccc2O1 ?
Pf Dd2 inh: 29; C diff HTS: -2

Results for COc1ccccc1-c1ccc2c(c1)O[C@H](CN(C)S(=O)(=O)c1ccc(C)cc1)[C@H](C)CN([C@H](C)CO)S2(=O)=O ?
T cruzi growth-1: 120*; Pf Dd2 inh: -39; C diff HTS: 19; T cruzi growth-2: 100*; T cruzi growth-3: inconclusive; NIH3T3 tox: 18; 3T3 cytotox 2: 53*

How did CCN1[C@@H]2Cn3c(ccc(/C=C/c4ccccc4)c3=O)[C@H]1[C@@H](C(=O)N1CCCCC1)[C@@H]2CO do in these assays?
T cruzi growth-1: 170*; T cruzi growth-2: 14; T cruzi growth-3: -41; NIH3T3 tox: 10; 3T3 cytotox 2: 45*

How did O=C(C[C@H]1CC[C@@H](NC(=O)C2CCOCC2)[C@H](CO)O1)Nc1nccs1 do in these assays?
T cruzi growth-1: 10; Pf Dd2 inh: 0

Results for C[C@@H]1CCCCO[C@H](CN(C)S(=O)(=O)c2ccc(F)cc2)[C@H](C)CN([C@H](C)CO)C(=O)c2cc(NS(=O)(=O)c3ccc(F)cc3)ccc2O1 ?
T cruzi growth-1: 115*; Pf Dd2 inh: inconclusive; C diff HTS: 1; T cruzi growth-2: 106*; T cruzi growth-3: inconclusive; NIH3T3 tox: 10; 3T3 cytotox 2: -5
